Data taken from the supplement of paper PMC3334620.
Whole data set: some 33,000 sequences, median “E-score (-0.5 to 0.5)” near -0.054, cut for the highest 2% near 0.39. This is one part of a sample in which the highest values are shown more often than they occur.

What follows are sequences tested against Ylr278c (UniProt Q05854) (assay: PBM E-score (8-mer binding enrichment) (E-score (-0.5 to 0.5)); higher = stronger / more preferred TF binding). Conditions: protein concentration: 200 nM; construct: GST-DNA-binding domain.
Sequence of UniProt Q05854 (Q05854 whole entry, the tested form may be a part): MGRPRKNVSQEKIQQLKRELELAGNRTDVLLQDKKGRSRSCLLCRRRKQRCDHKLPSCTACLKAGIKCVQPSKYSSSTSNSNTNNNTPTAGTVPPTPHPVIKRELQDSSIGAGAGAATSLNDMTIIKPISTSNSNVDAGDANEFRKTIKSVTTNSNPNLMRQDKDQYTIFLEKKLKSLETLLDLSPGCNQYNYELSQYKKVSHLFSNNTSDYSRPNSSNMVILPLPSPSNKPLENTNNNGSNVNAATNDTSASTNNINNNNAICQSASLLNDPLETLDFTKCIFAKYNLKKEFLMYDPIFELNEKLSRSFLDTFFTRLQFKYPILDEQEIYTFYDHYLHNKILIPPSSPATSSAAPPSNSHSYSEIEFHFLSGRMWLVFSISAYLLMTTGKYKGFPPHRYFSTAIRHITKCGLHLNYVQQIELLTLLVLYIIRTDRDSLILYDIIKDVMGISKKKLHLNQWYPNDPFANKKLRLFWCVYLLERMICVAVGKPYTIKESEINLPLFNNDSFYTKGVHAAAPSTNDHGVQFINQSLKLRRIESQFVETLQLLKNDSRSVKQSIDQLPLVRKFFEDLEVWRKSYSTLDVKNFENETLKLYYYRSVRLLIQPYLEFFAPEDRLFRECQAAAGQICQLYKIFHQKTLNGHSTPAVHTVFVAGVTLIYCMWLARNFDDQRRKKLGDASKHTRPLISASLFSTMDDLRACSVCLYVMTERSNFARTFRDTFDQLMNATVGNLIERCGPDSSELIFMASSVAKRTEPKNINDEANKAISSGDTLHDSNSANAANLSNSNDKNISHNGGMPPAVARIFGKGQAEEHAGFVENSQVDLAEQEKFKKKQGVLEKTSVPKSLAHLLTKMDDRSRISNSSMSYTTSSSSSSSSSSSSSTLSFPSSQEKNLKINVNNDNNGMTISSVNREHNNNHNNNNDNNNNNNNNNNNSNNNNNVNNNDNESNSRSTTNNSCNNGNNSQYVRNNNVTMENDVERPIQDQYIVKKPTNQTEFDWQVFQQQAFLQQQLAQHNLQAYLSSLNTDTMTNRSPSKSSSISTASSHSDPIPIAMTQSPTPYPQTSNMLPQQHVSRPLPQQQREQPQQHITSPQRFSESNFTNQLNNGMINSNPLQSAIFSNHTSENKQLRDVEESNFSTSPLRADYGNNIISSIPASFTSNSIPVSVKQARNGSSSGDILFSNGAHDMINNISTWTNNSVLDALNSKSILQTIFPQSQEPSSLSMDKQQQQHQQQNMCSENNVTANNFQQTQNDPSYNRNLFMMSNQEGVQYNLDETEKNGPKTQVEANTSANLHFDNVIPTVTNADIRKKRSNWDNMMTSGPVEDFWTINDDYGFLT
Procedure: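 Universal 'all 10-mer' protein binding microarrays (Agilent AMADID 015681) probed with GST-tagged S. cerevisiae TFs (full-length or DBD) made by in vitro transcription/translation (PURExpress), about 100-200 nM. Bound TF was detected with fluorescent anti-GST. Each ungapped 8-mer (which stands for itself and its reverse complement) is scored by the PBM enrichment score (E-score), a modified Wilcoxon-Mann-Whitney statistic from -0.5 to +0.5, computed with the Universal PBM Analysis Suite. Scale: above 0.35 generally sequence-specific binding.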
TATGTAAA was tested, and the “PBM E-score” value was 0.0517.
AGGGATTA was tested, and the “PBM E-score” value was -0.223.
With ATCTCAGG the “PBM E-score” value was -0.0988.
With ATCCCCGC the “PBM E-score” value was 0.393.
With GCCGAACA the “PBM E-score” value was 0.21.
In the case of CAAGATCC, the “PBM E-score” value is reported as 0.167.
With TAAGTGAA the “PBM E-score” value was -0.072.
GCGTGAGA was tested, and the “PBM E-score” value was -0.0361.
In the case of CGTTAGAC, the “PBM E-score” value is reported as -0.0149.
AAACTCCG was tested, and the “PBM E-score” value was 0.496.
For TCGGTCAA, the “PBM E-score” value was 0.0369.
In the case of CTACGGAA, the “PBM E-score” value is reported as 0.197.
In the case of TTCCGAAA, the “PBM E-score” value is reported as 0.43.
For ATATCGGC, the “PBM E-score” value was 0.319.
ATTGTCCA was tested, and the “PBM E-score” value was -0.113.
In the case of GCATTGGA, the “PBM E-score” value is reported as 0.0238.
TTAACCAA was tested, and the “PBM E-score” value was -0.136.
CGTCCAAA was tested, and the “PBM E-score” value was 0.14.
For TCCGACGA, the “PBM E-score” value was 0.397.
In the case of ATGCTCCC, the “PBM E-score” value is reported as -0.0848.
TGGACGAA was tested, and the “PBM E-score” value was -0.116.
In the case of AGTGCGGG, the “PBM E-score” value is reported as 0.258.
In the case of CCAGAGCG, the “PBM E-score” value is reported as -0.00204.
With ACGGAATC the “PBM E-score” value was 0.32.
For ACCTCCGT, the “PBM E-score” value was 0.383.
For AGTTGTGG, the “PBM E-score” value was -0.0534.
With ACAGGAGA the “PBM E-score” value was -0.0277.
For ATGTCCGA, the “PBM E-score” value was 0.455.
GGAGCAGA was tested, and the “PBM E-score” value was 0.109.
In the case of CAACAAAG, the “PBM E-score” value is reported as -0.189.
In the case of ATACTCCG, the “PBM E-score” value is reported as 0.487.
For GGGAGCAC, the “PBM E-score” value was 0.0245.
In the case of CGGATCCA, the “PBM E-score” value is reported as 0.221.
CGGACGCC was tested, and the “PBM E-score” value was 0.366.
With CCGAGAAG the “PBM E-score” value was 0.226.
AGCGGAGC was tested, and the “PBM E-score” value was 0.381.
In the case of GAAACCAA, the “PBM E-score” value is reported as 0.0455.
In the case of CACCGAAA, the “PBM E-score” value is reported as 0.184.
In the case of CGGATTAA, the “PBM E-score” value is reported as 0.39.
With ACGGAGTG the “PBM E-score” value was 0.401.
For CCCTCCTA, the “PBM E-score” value was -0.107.
With AGTCGGAG the “PBM E-score” value was 0.41.
With GTGGCCTA the “PBM E-score” value was -0.135.
With ATCGGATA the “PBM E-score” value was 0.393.
CCGGAAAA was tested, and the “PBM E-score” value was 0.453.
For TAGTCCCA, the “PBM E-score” value was -0.284.
In the case of TCCGAAGA, the “PBM E-score” value is reported as 0.433.
For CACCGGGC, the “PBM E-score” value was 0.304.
In the case of CACTCCCA, the “PBM E-score” value is reported as -0.106.
With CGGAATAA the “PBM E-score” value was 0.433.
For AGTCCGAC, the “PBM E-score” value was 0.431.
For ACTCCTGC, the “PBM E-score” value was 0.165.
CCAACAAA was tested, and the “PBM E-score” value was -0.142.
For ACAAACTC, the “PBM E-score” value was 0.155.
With ACACCACT the “PBM E-score” value was -0.0175.
In the case of CTGATCTC, the “PBM E-score” value is reported as -0.0675.
For AGGTCCAG, the “PBM E-score” value was -0.113.
For CGCCATAG, the “PBM E-score” value was -0.135.
For GAGTCCGA, the “PBM E-score” value was 0.392.
In the case of CGAGAACG, the “PBM E-score” value is reported as 0.232.
For CGTGAGTC, the “PBM E-score” value was -0.141.
For AAGCTCTG, the “PBM E-score” value was -0.356.
In the case of AATTCGGG, the “PBM E-score” value is reported as 0.215.
In the case of GCTCCGTA, the “PBM E-score” value is reported as 0.405.
CGGAACAG was tested, and the “PBM E-score” value was 0.388.
For AGCGCCAT, the “PBM E-score” value was -0.199.
With CGGAGTAG the “PBM E-score” value was 0.465.
GACAGTCC was tested, and the “PBM E-score” value was 0.0326.
For ATTGTCCC, the “PBM E-score” value was 0.0603.
For GACCTCAA, the “PBM E-score” value was -0.226.
With ATCCGCGA the “PBM E-score” value was 0.253.
In the case of GCTTCTAC, the “PBM E-score” value is reported as -0.123.
For AGTCCGAG, the “PBM E-score” value was 0.43.
For AAGCCCGG, the “PBM E-score” value was 0.416.
In the case of ACCTAAGC, the “PBM E-score” value is reported as 0.0293.
In the case of GCGGAGCA, the “PBM E-score” value is reported as 0.376.
In the case of AAGTGCCT, the “PBM E-score” value is reported as -0.328.
With ATCGGACC the “PBM E-score” value was 0.412.
With CCACTATC the “PBM E-score” value was 0.00626.
In the case of ATTCCAGC, the “PBM E-score” value is reported as -0.104.
In the case of GCTTGTTA, the “PBM E-score” value is reported as 0.0864.
With CGGGCGGA the “PBM E-score” value was 0.405.
ATACCTTC was tested, and the “PBM E-score” value was 0.0292.
In the case of ACCCCGGT, the “PBM E-score” value is reported as 0.385.
In the case of TACGGTCA, the “PBM E-score” value is reported as 0.0722.
For ACCGGGCA, the “PBM E-score” value was 0.279.
CTCCGAGC was tested, and the “PBM E-score” value was 0.439.
With CTGCGGGC the “PBM E-score” value was 0.276.
AAATGCCG was tested, and the “PBM E-score” value was 0.423.
For GTGCTAGA, the “PBM E-score” value was -0.277.
For ACATCAGC, the “PBM E-score” value was -0.0321.
For ATGTTCCC, the “PBM E-score” value was -0.0151.
CGCCCAAC was tested, and the “PBM E-score” value was 0.0317.
With AAGCCCGA the “PBM E-score” value was 0.27.
GCTATCAC was tested, and the “PBM E-score” value was -0.108.
In the case of ACTGGTGC, the “PBM E-score” value is reported as -0.0757.
With AGGACATC the “PBM E-score” value was 0.0899.
CAGGACTG was tested, and the “PBM E-score” value was -0.287.
CGAACTCA was tested, and the “PBM E-score” value was -0.0578.
With CGGATATA the “PBM E-score” value was 0.393.
In the case of TACTCCTA, the “PBM E-score” value is reported as -0.187.
For CCAGATGG, the “PBM E-score” value was -0.0985.
For AAGCTCCT, the “PBM E-score” value was -0.0423.
For CCGGACGG, the “PBM E-score” value was 0.396.
In the case of GGGGGTTA, the “PBM E-score” value is reported as -0.28.
In the case of CATCGGGC, the “PBM E-score” value is reported as 0.211.
For CGTATCTC, the “PBM E-score” value was 0.148.
In the case of CCGGTATC, the “PBM E-score” value is reported as 0.32.
In the case of ACCGGATA, the “PBM E-score” value is reported as 0.265.
AGTTCCGA was tested, and the “PBM E-score” value was 0.43.
In the case of GCCTAGCA, the “PBM E-score” value is reported as -0.245.
In the case of GCCGGCGC, the “PBM E-score” value is reported as 0.396.
With ACGGAATA the “PBM E-score” value was 0.357.
With AAGGGTCC the “PBM E-score” value was 0.216.
With CGAAAGTA the “PBM E-score” value was 0.00237.
In the case of CAATCCGC, the “PBM E-score” value is reported as 0.197.
For GATTCCGA, the “PBM E-score” value was 0.413.
With GGCCGGGA the “PBM E-score” value was 0.325.
In the case of TCCCCCGA, the “PBM E-score” value is reported as 0.263.
For CAACTGCC, the “PBM E-score” value was -0.00091.
With CAAAGCTA the “PBM E-score” value was -0.093.
For GGGAGCTA, the “PBM E-score” value was -0.0279.
GGTGCTAC was tested, and the “PBM E-score” value was -0.0466.
For CAGTATGG, the “PBM E-score” value was -0.195.
ATTCGGGC was tested, and the “PBM E-score” value was 0.18.
For CGACCTAG, the “PBM E-score” value was 0.02.
With CGCCTCCA the “PBM E-score” value was 0.0143.
With ACTTCCGA the “PBM E-score” value was 0.378.
With AGGAGTAG the “PBM E-score” value was -0.00627.
With CCCAGAGA the “PBM E-score” value was -0.233.
CCCCGGAA was tested, and the “PBM E-score” value was 0.406.
In the case of GGCCGGTA, the “PBM E-score” value is reported as 0.261.
With AATCCACA the “PBM E-score” value was -0.0935.
With CAGGTTGG the “PBM E-score” value was -0.138.
ATTATCCA was tested, and the “PBM E-score” value was -0.155.
In the case of AGCCGGAA, the “PBM E-score” value is reported as 0.43.
AAACCCAA was tested, and the “PBM E-score” value was 0.0205.
CAAAGGTC was tested, and the “PBM E-score” value was -0.224.
CCACTCCC was tested, and the “PBM E-score” value was 0.0826.
AATATTGT was tested, and the “PBM E-score” value was 0.0529.
In the case of ATCCAGTA, the “PBM E-score” value is reported as -0.111.
In the case of GACGGATA, the “PBM E-score” value is reported as 0.249.
In the case of CGTGGGCA, the “PBM E-score” value is reported as -0.16.
With ACGGAGGC the “PBM E-score” value was 0.302.
For CAGCGGAC, the “PBM E-score” value was 0.257.
With AGGCTCCA the “PBM E-score” value was -0.133.
In the case of CCCGCGGG, the “PBM E-score” value is reported as 0.363.
In the case of AAGCTATG, the “PBM E-score” value is reported as -0.249.
With CGTATTTA the “PBM E-score” value was 0.0653.
With ATAGTGGC the “PBM E-score” value was -0.179.
In the case of AATTCCAA, the “PBM E-score” value is reported as -0.00843.
CAAGTCCA was tested, and the “PBM E-score” value was -0.118.
In the case of CTGGAATC, the “PBM E-score” value is reported as -0.0172.
CTCTCCAA was tested, and the “PBM E-score” value was 0.0897.
CCGGAATC was tested, and the “PBM E-score” value was 0.435.
With TACCGGAA the “PBM E-score” value was 0.397.
With AGGACGTC the “PBM E-score” value was 0.0253.
With AATCCCGG the “PBM E-score” value was 0.439.
GGTTCGTA was tested, and the “PBM E-score” value was -0.0544.
ATAAATAT was tested, and the “PBM E-score” value was 0.106.
For CATCCGAC, the “PBM E-score” value was 0.289.
With GCCGCGCA the “PBM E-score” value was 0.21.
TCGCCAGA was tested, and the “PBM E-score” value was -0.26.
In the case of CCTACAGA, the “PBM E-score” value is reported as -0.256.
For AGCTAAGC, the “PBM E-score” value was -0.164.
For ACACGGAT, the “PBM E-score” value was 0.199.
With GATCCTGC the “PBM E-score” value was -0.00417.
With ATACCCCG the “PBM E-score” value was 0.401.
CCGGAGCC was tested, and the “PBM E-score” value was 0.422.
AACTCCAA was tested, and the “PBM E-score” value was -0.00212.
With ACCAGTGC the “PBM E-score” value was -0.264.
AAGTCGAG was tested, and the “PBM E-score” value was -0.374.
